Here are results for 40 sequences from the supplement of paper PMC6555819.

The test has as its system VDR:RXRa (NR concentration 270 nM, RXRa partner concentration 90 nM). Nature of the test: PBM binding z-score (relative to random genomic background probes); higher = stronger binding; sequences stand for … in GC…GCGATTGACAGCGTAGAATGAAGG
The procedure:
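Protein-binding microarray (Agilent 4x180K custom design, double-stranded 60-nt probes: 5' GC cap, 34-nt variable region, 24-nt constant primer region; full probe sequence given). Purified or IVT nuclear receptor:RXRα heterodimers (3:1 NR:RXRα, mostly 270:90 nM) or homodimers were incubated for 1 h in PBS with 2% milk and no ligand, then detected with Alexa488 antibodies. Fluorescence from o1-orientation probes (~5 replicates averaged) was converted to z-scores against 500 random hg19 background probes. Variable regions are seed direct-repeat (DR0–DR5) sites, all their single-nucleotide variants and half-site ablations.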
For GTACTAAGGTGAATAGGTCGTTGATGAGTAGGCG, the PBM binding z-score came out at 1.24.

In turn, TCATAGAGGTAAACAGGTGAAAGTCCGTAAGTTA showed a PBM binding z-score of 0.83. For AGAATGAGGCTACCAAAGATCAGGGAAACGCTTG the value was -0.544. For GCTGCTGGGTCAGGTTGGTCAGCTAACGGGTACG the value was 0.554; for TGTCAAAATTCAAAGGTAACGTAAGTATCCACAC, 0.436; for CCGAGTGGGTTATGGGGCATTCAGGCAACGGTGA, -0.199. With CTCGAGAGGTCGTGCTCAGGTGAGTATACCAAAC, the PBM binding z-score was determined as 3.37.

On to CCTACTGGGCCATCGGGTCATTGATATCAACGTT, for which the PBM binding z-score worked out at 2.27. To ACAGACAGGTGACGAAGGTAACTCAGGCTATCAT belongs 0.352; to AGAACGAGGGCAATGAGTTGATGGCACGGGTGGC, 4.7. To ATCTCTAGGTAAGGCTCAGTTCAGTGAAGAACGC belongs 0.553. For the sequence GCACCAAGGTGAATAGGTCGTTGATGAGTAGGCG, the PBM binding z-score turned out to be 0.503. To AGAAAGAGGTTATACGTAGATCAGGGAAGAAAGT belongs 1.4. To AGTCAAAGTTCACTAAGTAACGTAAGATTCAGCT belongs 3.9. For ATCTCTAGGTAAAGATAGTTCAGTGAGTGCAAAT the value was 5.05; for TCATATAGGTAAATGCTAAGTGAAAGTCCGATCT, 0.987. Turning to ATCTCTAGGTGAAGATAGTTCAGTGAATGCAAAT, the PBM binding z-score worked out at 0.849. To ATCTATAGGTAAGACTCAGTTCAGTGAAGAACGC belongs 0.866; to TGTCAAACTTCAAAGGTAACGTAAGTATCCACAC, 0.41; to TCTGCTAGGTCAGTTGGTCAGCCAACGAGCTGCC, -0.0135. To TCTGCTAGGTCGGTTGGTCAGCTAACGAGCTGCC belongs -0.462; to GGAACGAGGGCAAAGATGATAGCATCTGTCGACG, 0.573. To AGAATGAGGTTATTAAGATCAGGGATTTGCGGTC belongs 2.6.

The sequence TTACCAAGGTGAAGGTCCTTGATCCCTCTGTAGA displayed a PBM binding z-score of 0.388. TCTGCTAGGTCAACGAGGGTCAGCTAATCTGCTA displayed a PBM binding z-score of 5.1. Sequence TCTATTAGTTGATAAGGGCAACCGAAACAGCGGA showed a PBM binding z-score of 0.713.

On to CCTAGTTGGTCAGGAGGTCACACGCCGGATATGA, for which the PBM binding z-score stood at 3.93. For GCTAGTTGGTCAGTAAAAGCTCACACACCGGTCG the value was -0.481. For CTACCAAGGTGAACAAGGTCGATGATTACTATTC the value was 4.83. On to ACTAGTTGATCAGCTGAGGTCACACACAATTCGG, for which the PBM binding z-score was 4.02. To ATATGTAGGTTAAGGGTAATTCAGGTTGGTTCGC belongs 1.61; to ATCTCTAGGTAAAGATAGTTCTGTGAATGCAAAT, 0.285; to TTACCAAGGTGAAAGGTTGTTGATGCACGCCTTG, 1.15. The sequence TCTATTAGTTGATTAGGGCAACCGCAACAGCGGA yielded a PBM binding z-score of 0.526. For TCATATACGTAAATGCTAGGTGAAAGTCCGATCT the value was 0.839. To TTACCAAGGTGAGCTGAGCTCGTTGATCCAACTC belongs -0.427. In turn, AGAATGATGTTATACGTAGATCAGGGAAGAAAGT registered a PBM binding z-score of -0.209. For CTCGAAAGGTCGGTAGAGGTGAGTATACGGATAA the value was 2.05; for ACTAGCAGGCCAAGTTTGGGTCACTCACACAAAG, 0.806; for TCTAGCAGGCCAGAGGGTCATTCAAGAGGTACGG, 2.25.
